# In PubChem BioAssay (Tox21):
# Inconclusive results are not listed. A call without a number means that no potency is given here. Values without a mark were called inactive. The source made the active and inactive calls. Calls follow the shape of the full dose curve.
# Test: p53 small molecule agonists, cell-based qHTS assay with rat liver microsomes (AID 1963578)
# Conditions: HCT-116 p53RE-bla, beta-lactamase ratio, 16 h; series mostly up to 66 µM
# Source text: U.S. Tox21 Program National Center for Advancing Translational Sciences [NCATS] Division of Preclinical Innovation [DPI] U.S. Environmental Protection Agency [EPA] National Institutes of Environmental Health Sciences [NIEHS] National Toxicology Program [NTP] U.S. Food and Drug Administration [FDA] Tox21 Assay Overview: p53, a tumor suppressor protein, is activated following cellular insult, including DNA damage and other cellular stresses. The activation of p53 regulates cell fate by inducing DNA repair, cell cycle arrest, apoptosis, or cellular senescence. The activation of p53, therefore, is a good indicator of DNA damage and other cellular stresses. […] The activation of the reporter gene under culture conditions can be detected by fluorescence intensity. This cell line was used to screen the Tox21 10K compound library in the condition of presence of rat liver microsomes and to identify agonists that activate the p53 signaling pathway after in vitro metabolic activation (Ooka et al., Archive of Toxicology 96:1975-1987, 2022).
# Tox21 Assay Protocol Summary: The p53RE-bla cells were dispensed at 4,000cells/3ul/well in 1536-well black-clear bottom plates. After the assay plates were incubated at 37 C, 5% CO2 incubator for 5 hours, 23 nL of compounds dissolved in DMSO, positive controls or DMSO only was transferred to the assay plate. Following compound addition, 3 uL of rat liver microsomes (Molecular Toxicology, Boone, NC) at final concentration of 0.5 mg/mL and 1uL of Beta-Nicotinamide adenine dinucleotide 2-phosphate (NADPH) at final concentration of 0.5 mg/mL were transferred to the assay plate. The plates were incubated at 37 C for 16 hours. 1 uL of LiveBLAzer detection mixture was added to each well and the plates were incubated at room temperature in the dark for 2 h.
Compound,Potency,activation
Cc1ccccc1C,inactive,–
C/C(=C(\CCO)SS/C(CCO)=C(\C)N(C=O)Cc1cnc(C)nc1N)N(C=O)Cc1cnc(C)nc1N,inactive,–
Clc1ccccc1-c1nc(-c2ccncc2)no1,inactive,–
CCCCCCOC(=O)CC,inactive,–
COc1ccc2cc1Oc1cc3c(cc1OC)CC[N+](C)(C)[C@H]3Cc1ccc(cc1)Oc1c(OC)c(OC)cc3c1[C@@H](C2)[N+](C)(C)CC3,inactive,–
CCC(C(=O)NC(N)=O)c1ccccc1 (stereo not given),inactive,–
CCCCCCCCCCCCCCC(=O)O,inactive,–
O=C1c2cccc(O)c2C(=O)c2c(O)cccc21,inactive,–
C[C@@H](O)[C@H]1C(=O)N2C(C(=O)O)=C([C@H]3CCCO3)S[C@H]12,inactive,–
c1ccc(CCCc2ccncc2)cc1,inactive,–
CC(C)OC(=O)C(O)(CC(=O)O)CC(=O)O,inactive,–
Cn1cc(S(C)=O)c(=O)c2ccc(F)cc21 (stereo not given),inactive,–
Cc1ccc(C(C)NC(=O)[C@@H](NC(=O)OC(C)C)C(C)C)cc1 (stereo not given in full),inactive,–
O=C(O)c1ccc(OCCCOc2ccc(C(=O)O)cc2)cc1,inactive,–
C[N+](C)(CCOc1ccccc1)Cc1cccs1,inactive,–
CCCCCCCC(=O)[O-].CCCCCCCC(=O)[O-].[Zn+2],inactive,–
CC(C)CCCC(C)N (stereo not given),inactive,–
COc1ccc2cc(C=O)ccc2c1,inactive,–
NC(=O)c1ccccc1Cl,inactive,–
O=C1C=CC(=O)O1,inactive,–

Compound,Potency,activation
NCCN1CCNC1=O,inactive,–
COC(=O)Nc1ccc(Cl)c(Cl)c1,inactive,–
CCCCC(CC)COC(=O)CCCCCCCC(=O)OCC(CC)CCCC (stereo not given),inactive,–
CCCCCCCCOCCC#N,inactive,–
COc1cc(C(=S)N2CCOCC2)ccc1O,inactive,–
c1ccc2c(c1)CCc1ccccc1N2,inactive,–
CO[Si](CCCOCC1CO1)(OC)OC (stereo not given),inactive,–
OCCOCCN1CCN(C2=Nc3ccccc3Sc3ccccc32)CC1,inactive,–
CCOCCOCCOCC,inactive,–
O=C(c1ccc(OCCN2CCCCC2)cc1)c1c(-c2ccc(O)cc2)sc2cc(O)ccc12,inactive,–
CC(S)C(=O)NCC(=O)O (stereo not given),inactive,–
Cc1cc(C)c(N=Nc2c(O)c(S(=O)(=O)O)cc3cc(S(=O)(=O)O)ccc23)cc1C,–,0.887% [at 5.99 µM]
Cc1ccccc1N=O,inactive,–
C=C[Si](OC(=C)C)(OC(=C)C)OC(=C)C,inactive,–
CCCC(=O)CC,inactive,–
CC(=O)N1C[C@H](O)C[C@H]1C(=O)O,inactive,–
O=c1n(CCO)c(=O)n(CCO)c(=O)n1CCO,inactive,–
Oc1c(Cl)ccc(Cl)c1Cl,inactive,–
C#CC(O)CCC (stereo not given),inactive,–
C(/C=C/C=C/Nc1ccccc1)=Nc1ccccc1,inactive,–
